The panel holds about 83,000 compounds, 20% with a hit somewhere; the sample as a whole holds those more often.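 Values shown are percent growth following 48 h exposure of cells in 96-well plates to a single concentration of compound; below 10 was considered active.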 A number with no mark means an inactive call. Active and inactive are the calls of the source.
Each compound was assayed on HCC-2998 colon (assay: NCI-60 one-dose screen, 48 h (100 = growth as untreated, 0 = no growth, -100 = all killed)). Details: 10 µM unless noted.
In the case of Brc1ccc(Cn2nnnc2-c2ccn(-c3ccccc3)n2)cc1, the growth was 80.1%.
Compound CC(C)(C)CC(C)(C)c1ccc(OCCOCC[N+](C)(C)CC(=O)[O-])cc1 has a growth of 108%.
CN(C)c1ccc(N)c2ccccc12 was tested, and the growth was 50.2%.
For O=C1c2ccccc2C(=Cc2ccccc2)c2ccccc21, the growth was -45.7% (active).
COC(=O)[C@]12CC[C@@H](C)[C@H](C)[C@@H]1C1=CC[C@@H]3[C@@]4(C)C=C(O)C(=O)C(C)=C4CC[C@@]3(C)[C@]1(C)CC2 was tested, and the growth was 9.96% (active).
Cn1cnc2c1c(=O)n(CCC(=O)Nc1ccc(F)cc1)c(=O)n2C gave a growth of 108%.
With COC1=C(Br)C(=O)C(OC)=C(Br)C1=O the growth was 114%.
N#C/C(=C\c1ccc(-c2ccc(F)cc2)o1)c1nc(-c2ccco2)cs1 gave a growth of 51%.
For Nc1nc(N)c2nc3c(nc2n1)CCCCCCCCCC3, the growth was 39.2%.
COc1ccc(-n2c(/C=C/c3ccc(O)c(OC)c3)cc(/C=C/c3ccc(O)c(OC)c3)nc2=O)cc1 gave a growth of 94.9%.
With NC(=O)[C@@H]1CC2CCC1C2 (stereo not given in full) the growth was 121%.
C=C1C(=O)O[C@H]2[C@H]1CC/C(COC(=O)NCc1cc3ccccc3[nH]1)=C\CC[C@@]1(C)O[C@@H]21 gave a growth of 98.3%.
[B-][N+](CC)(CC)c1ccccc1 showed a growth of 105%.
Compound Cc1nn2c(-c3nc4cc(Cl)c(Cl)cc4[nH]3)c(-c3ccc(F)cc3)nc2s1 has a growth of 75.8%.
O=C1C=C(C(O)c2ccc(O)cc2)C(=O)c2ccccc21 (stereo not given) was tested, and the growth was 97%.

Reference: PubChem BioAssay (NCI)
